# Bioassay records from PubChem BioAssay.
# TCR activator – T cell receptor activation | primary human leukocytes, anti-CD3, IL-2 HTRF, 48 h | Potency, µM (titrated, usually from 9.22 µM), inactives show at the top dose activation of IL-2 secretion, usual class: activators | 330,000 tested, under 10 active | AID 504894; further: % of control where 0% means no effect
#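 Using a-CD3 beads without co-stimulation, primary human leukocytes were exposed to compounds for 48 hr. An HTRF IL-2 kit measured the cytokine, with europium-to-d2 energy transfer producing emission at 665nm upon 320nm excitation.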
# VDR inhibitor – inhibitors of human vitamin D receptor; Potency, µM, for inactives: max response, negative = inhibition, usual class: inhibitors; P11473; VDR-SRC2-3 peptide fluorescence polarization, 2 h; hit rate 0.93% among 400,000; further: potency means the concentration at half of the fitted maximal effect; on the % scale 0 is the no-effect control and ±100 the full control effect
#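 The screen uses fluorescence polarization to detect compounds that interfere with recruitment of the SRC2-3 coactivator peptide to VDR; plates are read after 2 h at room temperature.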
# FEN1 inh – inhibitors of human flap endonuclease 1. P39748. hit rate 0.35% among 390,000. Recombinant FEN1 flap cleavage, fluorescence, 15 min. Potency, µM (series often up to 114 µM), without a hit: at the top dose activity change, negative = inhibition, hits mostly inhibitors; further: potency means the concentration at half of the fitted maximal effect; on the % scale 0 is the no-effect control and ±100 the full control effect; nearly all actives have a fitted effect of over 65% in size
# Target sequence (P39748 whole entry, looked up): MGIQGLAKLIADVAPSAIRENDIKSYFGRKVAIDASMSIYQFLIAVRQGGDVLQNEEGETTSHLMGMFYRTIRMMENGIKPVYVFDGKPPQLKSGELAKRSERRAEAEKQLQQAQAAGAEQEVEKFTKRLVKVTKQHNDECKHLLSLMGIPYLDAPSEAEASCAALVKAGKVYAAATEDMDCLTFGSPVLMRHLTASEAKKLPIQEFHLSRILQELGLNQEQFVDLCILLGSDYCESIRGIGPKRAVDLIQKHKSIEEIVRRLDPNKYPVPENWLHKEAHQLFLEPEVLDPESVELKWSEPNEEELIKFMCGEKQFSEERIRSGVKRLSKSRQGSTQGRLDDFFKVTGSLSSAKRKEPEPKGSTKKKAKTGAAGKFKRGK
#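 Recombinant FEN1 (10 nM) was preincubated with pin-transferred compounds for 15 min at room temperature, then flap DNA substrate (50 nM final) was added. Plates were read at 0 and 15 min, and normalized concentration–response data were fitted to a four-parameter Hill equation.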
# WRN helicase inh – blocks human WRN helicase; WRN helicase unwinding, fluorescent forked duplex, kinetic; hit rate 0.46% among 360,000; Potency, µM (top dose mostly 114 µM), for inactives: at the top dose activity change, negative = inhibition, actives largely listed as inhibitors; Q14191; AID 651768; further: potency means the concentration at half of the fitted maximal effect; on the % scale 0 is the no-effect control and ±100 the full control effect; nearly all actives have a fitted effect of over 55% in size
#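 Screening of the MLSMR collection measured strand separation of a quenched forked DNA duplex (100 nM) by 20 nM WRN with 2 mM ATP, all final. Compounds were preincubated with enzyme 15 min at room temperature.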
# PLK1 PBD block – PLK1 (human) polo-box domain binding inhibition; P53350; Plk1 PBD binding of FITC phosphopeptide, fluorescence polarization; Potency, µM, inactives show max response, negative = inhibition, hits mostly inhibitors; hit rate 2.8% among 360,000; further: potency means the concentration at half of the fitted maximal effect; series mostly up to about 57 µM; on the % scale 0 is the no-effect control and ±100 the full control effect; nearly all actives have a fitted effect of over 65% in size
# PI5P4Ka inh – PI5P4K alpha (human) kinase inhibition; P48426; PI5P4Kalpha enzyme, ADP-Glo luminescence, 60 min; stronger effect = lower value; max response, %; hit rate 1.2% among 330,000; AID 652105; active means max response of -50% or lower; inconclusive means between -30% and -50%; inactive means -30% or higher; further: value at the top dose of about 77 µM; on the % scale 0 is the no-effect control and ±100 the full control effect
# Target sequence (P48426 whole entry, looked up): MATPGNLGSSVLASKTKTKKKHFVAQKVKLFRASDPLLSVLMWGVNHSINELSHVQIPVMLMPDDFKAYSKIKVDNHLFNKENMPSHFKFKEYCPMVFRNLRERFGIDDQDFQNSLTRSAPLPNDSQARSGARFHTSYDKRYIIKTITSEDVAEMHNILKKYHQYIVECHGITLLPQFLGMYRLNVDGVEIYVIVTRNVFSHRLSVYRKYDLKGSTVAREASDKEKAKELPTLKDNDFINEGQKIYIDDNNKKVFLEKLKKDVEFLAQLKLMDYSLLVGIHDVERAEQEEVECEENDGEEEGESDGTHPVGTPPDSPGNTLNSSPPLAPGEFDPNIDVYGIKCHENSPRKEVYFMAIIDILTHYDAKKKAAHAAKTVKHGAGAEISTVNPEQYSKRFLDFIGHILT
#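 PI5P4Kalpha ADP-Glo assay; 5 microM ATP final; 60 min RT reaction; HEPES pH 7.4/EGTA/CHAPS, 5% DMSO; controls lacking substrate or enzyme; luminescent end-point.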
# USP1-UAF1 confirm – blocks human USP1/UAF1 cleavage of Ub-Rhodamine; shares compounds with VDR inhibitor; Ub-Rhodamine cleavage, fluorescence kinetic read; Potency, µM (top dose mostly 56.8 µM), without a hit: at the top dose activity change, negative = inhibition, hits mostly inhibitors; hit rate 50% among 50
# VDR confirm – confirmation of human vitamin D receptor inhibitors. shares compounds with VDR inhibitor. VDR-coactivator inhibition assay, qHTS confirmation. Potency, µM, usual class: inhibitors. hit rate 89% among 840. AID 602199; further: potency means the concentration at half of the fitted maximal effect
# VDR FP fluor – confirmation of human VDR-coactivator binding inhibitors, fluorescein label; VDR-coactivator binding, fluorescein fluorescence polarization; shares compounds with VDR inhibitor; Potency, µM (titrated, usually from 57.1 µM), for inactives: top-dose activity change, negative = inhibition, usual class: inhibitors; hit rate 48% among 840; further: potency means the concentration at half of the fitted maximal effect
# VDR bla – confirmation of human vitamin D receptor inhibitors in reporter cells | shares compounds with VDR inhibitor | VDR beta-lactamase reporter cells, FRET ratio; cells co-treated with VDR agonist LG190178 | Potency, µM (highest dose often 46.1 µM), for the others: top-dose activity change, negative = inhibition, usual class: inhibitors | hit rate 23% among 840; further: potency means the concentration at half of the fitted maximal effect; on the % scale 0 is the no-effect control and ±100 the full control effect
# VDR viability – cell toxicity, VDR inhibitor hit counter-screen; shares compounds with VDR inhibitor; Potency, µM (titrated, usually from 48.3 µM), inactives show at the highest dose activity change, negative = cytotoxicity, hits mostly cytotoxic; cytotoxicity counter-screen, cell viability, qHTS; AID 602204; hit rate 18% among 840;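 further: potency means the concentration at half of the fitted maximal effect; plate controls were DMSO for no effect and high-concentration cycloheximide for full effect; nearly all actives have a fitted effect of over 75% in size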
# Starred values were filed as active, the others as inactive; ? = inconclusive; / = not tested or not shown; ! = not active in a repeat; [ ] = remark or other dose. Compounds with a hit are over-represented: about 3.7% of the library has one in this group of screens. Unless noted, the call rests on the fitted dose curve; in most records, active means well fitted curve in the direction sought with a large enough effect; inconclusive means small, poorly fitted or top-dose-only effect, or another doubt; inactive means no such curve, though single readings can be large; an effect the other way counts as inactive or inconclusive.
SMILES,TCR activator,VDR inhibitor,FEN1 inh,WRN helicase inh,PLK1 PBD block,PI5P4Ka inh,VDR confirm,VDR FP fluor,VDR bla,VDR viability,others
CCCS(=O)(=O)c1ncc(Cl)c(C(=O)Nc2sc3c(c2C(=O)NCC)CCCC3)n1,/,/,0%,/,/,/,3.2*,?,5.8µM*,?,
CCCCN(CC)CCCNC(=O)C1CCN(c2nc3ccc(CC)cc3s2)CC1,/,-3%,13%,/,/,/,/,/,/,/,
CC1=C(CO)C(=O)OC([C@@H](C)C2CC[C@H]3C4C[C@H]5O[C@]56[C@@H](O)C=CC(=O)[C@]6(C)C4CC[C@]23C)C1 (stereo partly specified),15%,18µM*,-8%,?,-29%,?,12*,10µM*,5.8µM*,?,
Cc1cccc2c1c1ccc3c(c1n2C)C(=O)C=CC3=O,-27%,22µM*,?,-8%,?,-73*,9.5*,13µM*,7.3µM*,8.9µM*,
O=C(NC1(O)C(=O)c2ccccc2C1=O)c1ccccc1,4%,?,2%,-19%,-12%,-3,1*,1µM*,6%,12%,
N#Cc1c(NC(=O)Cn2nc(C(F)(F)F)c3c2CCCC3)sc2c1CCC2,1%,79µM*,9%,-7%,3µM*,?,6.7*,?,4%,0%,
CCC(=O)Nc1ccc(NC(=O)CSc2nnc(-c3ccc(O)cc3)n2CC2CCCO2)cc1 (stereo unspecified),8%,-14%,-2%,-3%,-9%,-4,/,/,/,/,
Cc1onc(-c2ccccc2)c1C(=O)n1nnc2ccccc21,4%,-22%,-4%,4%,?,-5,/,/,/,/,
COc1ccc(-c2cc(C(F)(F)F)nc(S(C)(=O)=O)n2)cc1,4%,40µM*,-9%,-25%,?,0,18*,28µM*,?,?,
O=C(/C=C/c1ccccc1)n1cnnc1SC/C=C/c1ccccc1,-4%[46.1 µM],40µM*,8%,-4%,?,1,17*,?,12%,-5%,
COc1ccc2[nH]c(=O)c(CN(C(=O)c3cccnc3)c3ccc(C)cc3)cc2c1,-3%,9%,1%,13%,-3%,-4,/,/,/,/,
CN1CCC2(CC1)N=C(c1ccc(F)cc1)C(=S)N2C(=O)c1ccccc1,-3%[46.1 µM],45µM*,6%,-7%,?,-2,19*,?,1%,?,
O=C(COC(=O)c1ccccc1)NCC1CCCO1 (stereo unspecified),0%,9%,8%,4%,-3%,7,/,/,/,/,
CCOc1ccccc1NC(=O)c1nc(S(=O)(=O)Cc2ccccc2)ncc1Cl,-10%,11µM*,4%,-7%,?,2,6.7*,3.2µM*,6.5µM*,8.2µM*,
CCCNC(=O)c1nnsc1S(=O)c1ccc(Cl)cc1 (stereo unspecified),6%,?,?,20µM*,0.75µM*,?,0.89*,1µM*,13µM*,21µM*,
Cc1ccc(NC(=O)Cn2nnc(-c3ccccc3)n2)c(C)c1,/,9%,-10%,/,/,/,/,/,/,/,
COc1ccc(CCNC(=O)c2ccc3c(c2)ncn3-c2ccc(C(C)C)cc2)cc1OC,/,15%,-20%,/,/,/,/,/,/,/,
C=CCOc1c(Br)cc(/C=C2/C(=O)ON=C2C)cc1OC,-6%,45µM*,16%,-16%[11.6 µM],4.7µM*,-5,9.5*,?,-10%,11%,
Cc1ccc(NC(=O)CSc2nc3ccccc3n2CC(=O)N(C)C2CCCCC2)cc1C,/,8%,4%,/,/,/,/,/,/,/,
O=C(Nc1ccc(NC(=O)C2CC2)cn1)c1ccccc1,5%,10%,-4%,8%,1%,-1,/,/,/,/,
O=[N+]([O-])c1ccccc1N=Nc1ccc(O)cc1O,2%,-12%,?,?,-5%,?,/,/,/,/,
Cc1ccc2oc(=O)c3cc(C(=O)NCCCOC(C)C)sc3c2c1,/,-2%,-1%,/,/,/,/,/,/,/,
O=C1c2ccccc2NC(c2ccc(OCc3ccccc3)c(OCc3ccccc3)c2)N1Cc1ccco1 (stereo unspecified),/,5%,1%,/,/,/,/,/,/,/,
Cc1cc2c(cc1S(=O)(=O)Nc1cccc(C(F)(F)F)c1)OCCN2C,/,11%,-4%,/,/,/,/,/,/,/,
C(=C\c1ccnc2ccccc12)/c1ccccc1,/,/,-7%,/,/,/,/,/,/,/,
SMILES,TCR activator,VDR inhibitor,FEN1 inh,WRN helicase inh,PLK1 PBD block,PI5P4Ka inh,VDR confirm,VDR FP fluor,VDR bla,VDR viability,others
Cc1ccc(N2C(=O)C3C(C2=O)N2CCCN2C3c2ccccc2)cc1C (stereo unspecified),1%,?,4%,1%,?,-7,/,/,/,/,
CCc1nnc(SCc2nc(-c3ccc(OC)cc3)oc2C)c2cc3sccc3n12,/,-5%,-15%,/,/,/,/,/,/,/,
O=C(/C=C/c1ccc([N+](=O)[O-])cc1)c1cccnc1,5%[46.1 µM],56µM*,-7%,?,?,-1,24*,8.9µM*,33%,?,
COc1ccc(NC(=S)NCC(c2cccnc2)N2CCOCC2)cc1 (stereo unspecified),3%,6%,2%,2%,-6%,1,/,/,/,/,
CCN(CC)c1ccc(N=Cc2ccc([N+](=O)[O-])o2)cc1,22%[46.1 µM],?,-24%,?,-23%,-24,7.9*,2%,3%,-8%,
O=C(Nc1ccc2ncccc2c1)c1ccccc1,7%,?,-6%,-22%,8.4µM*,-22,/,/,/,/,
Cc1ccc(C(=O)/C=C\C(=O)c2ccc(C)cc2)cc1,2%[46.1 µM],79µM*,-3%,?,6.7µM*,-16,30*,?,?,22%,
CCc1ccc(NC(=O)Cn2ccn(-c3ccc(OC)cc3)c(=O)c2=O)cc1,/,-6%,0%,/,/,/,/,/,/,/,
Cc1cc(F)ccc1NC(=O)CN1C(=O)CCc2cc(S(=O)(=O)N3CCOCC3)ccc21,/,10%,-3%,/,/,/,/,/,/,/,
COc1ccc2nc(S(=O)Cc3ncc(C)c(OC)c3C)[nH]c2c1 (stereo unspecified),2%,89µM*!,-14%,4%,24µM*,?,2.7*,?,41%,16%,
